According to PubChem BioAssay AID1259343 (VanderVen Lab, College of Veterinary Medicine, Cornell …, 2017):
Among all 6,200 compounds or so, about 2,900 (47%) were called active. Cut-off read from the data, not from the text of the source: active = inhibition above about 50%; inactive = the rest. So high a share suggests a set chosen from earlier hits. The list shows a part of the results.

Assay: Mycobacterium tuberculosis growth inhibition, primary screen (AID 1259343)
Details: inhibition: at 10 µM, hits give high values; outcome: 10 uM

SMILES	inhibition
O=S(CSc1nc(Br)ns1)c1nc(Br)ns1 (stereo not drawn)	102% (active)
CCOc1ccc(Oc2ccc(S(=O)(=O)NC(C)CC#N)cc2)cc1 (stereo not drawn)	39.1% (inactive)
c1ccc(COC2CCCN(Cc3nc(CC4CC4)no3)C2)cc1 (stereo not drawn)	58.5% (active)
NC(=O)c1ccc2nc(-c3ccc(Oc4ccc(Cl)cc4)cc3)[nH]c2c1	64.4% (active)
O=C(CN1CCCc2cccc(F)c21)Nc1cccc(F)c1	2.21% (inactive)
O=C(NCC(F)(F)F)c1cc(-c2ccc(Cl)cc2)n[nH]1	72.2% (active)
Cc1cc(=O)[nH]c(-n2nc(-c3cccs3)cc2NC(=O)c2cccs2)n1	98.9% (active)
CN(C)c1ccc(C(=C2C=CC(=[N+](C)C)C=C2)c2ccc(N(C)C)cc2)cc1	59.1% (active)
N#CC(C#N)=NNc1ccc2c(c1)OCCO2	70.3% (active)
O=c1c(NCCc2ccccc2)nccn1-c1ccccc1	23.1% (inactive)
Cc1cc(=O)[nH]c(-n2nc(-c3cccs3)cc2NC(=O)c2ccco2)n1	99.9% (active)
CCOc1ccc(OCCCOc2ccc(I)cc2)cc1	92.8% (active)
CC(C)CNC(=O)c1c(O)nc2sccn2c1=O	55.9% (active)
CC(C)(C)c1cc(C(=O)CCN2CCOCC2)cc(C(C)(C)C)c1O	102% (active)
Cc1cc(C)cc(NC(=O)c2ncn(-c3ccccc3C)n2)c1	77.4% (active)
CCCCC(CC)CN=C(N)NC(N)=NCCCCCCN=C(N)NC(N)=NCC(CC)CCCC (stereo not drawn)	94.5% (active)
OCC#CCSc1nnc(-c2cccc(Br)c2)o1	-10.9% (inactive)
O=C(Nc1cccc2ncccc12)C1CC2CCCC(C1)C2=O (stereo not drawn)	-15.1% (inactive)
Cc1nc(-c2ccc(NC(=O)COC3CCCCC3)cc2)cs1	95% (active)
CC(NC(=O)CCC1CCCO1)c1ccc(Cl)s1 (stereo not drawn)	21.7% (inactive)
CCC(CNC(=O)/C=C/c1sccc1C)c1ccccc1 (stereo not drawn)	28.2% (inactive)
Cc1ccc(-c2ccc(=O)n(Cc3ccccc3)n2)cc1	24% (inactive)
O=C(NCc1ccco1)c1cc(-c2cccs2)on1	35.1% (inactive)
COc1cccc(Nc2nc(C(N)Cc3ccc(C(F)(F)F)cc3)cs2)n1 (stereo not drawn)	75.8% (active)
NC(Cc1ccc(Cl)cc1)c1csc(Nc2ccc(-c3ccccc3)nn2)n1 (stereo not drawn)	91.2% (active)
Cc1ccc(S(=O)(=O)Nc2cc(C(C)C)no2)s1	43.6% (inactive)

SMILES	inhibition
Cc1c(Cl)ccc2sc(N3CCNCC3)nc12	90.2% (active)
COc1ccc([C@@H](C)C(=O)c2ccc(O)cc2O)cc1	64.6% (active)
C=CCOc1ccccc1CN(C(=O)CCl)c1ccc2c(c1)OCCO2	37.2% (inactive)
CC(C(N)=O)N1CCC(c2nc3cc(Cl)ccc3s2)CC1 (stereo not drawn)	38% (inactive)
CC1=CC(=NNc2ccc(S(N)(=O)=O)cc2[N+](=O)[O-])CC(C)(C)C1	-10.6% (inactive)
Cc1ccc(-c2csc3nc[nH]c(=S)c23)cc1C	31.2% (inactive)
CC1CCc2c(sc3nc[nH]c(=S)c23)C1 (stereo not drawn)	2.8% (inactive)
CCCOc1ccc2c(c1)OCC(C(=O)Nc1cnn(C)c1)=C2	-4.68% (inactive)
CS(=O)(=O)NCc1cccc(-c2ccc(C#N)s2)c1	2.92% (inactive)
Cc1cc(=O)[nH]c(-n2nc(C)cc2NC(=O)C(C)C)n1	100% (active)
Cc1cc(NC(=O)c2cccs2)n(-c2nc(C)c(C)c(=O)[nH]2)n1	98.8% (active)
c1nc(NN=C2C3CC4CC(C3)CC2C4)c2c3c(sc2n1)CCC3	100% (active)
O=C(O)c1cc(F)ccc1NS(=O)(=O)c1ccc(Cl)cc1	70% (active)
CCOc1ccc(NC(=O)CCSc2nnc(C)s2)cc1	91.3% (active)
COc1ccc(C(=O)Nc2cc(C3CC3)nn2-c2nc(C)c(C)c(=O)[nH]2)c(OC)c1	90% (active)
O=c1[nH]cc(CNCc2ccccc2)c(=O)[nH]1	101% (active)
NC(CC1CCCC1)c1ccc(Oc2ccccc2)cc1 (stereo not drawn)	79.5% (active)
COc1ccc(NS(=O)(=O)c2ccc(Cl)c(Cl)c2)cc1	86.7% (active)
CCCC1CC(=O)CC(=O)C1	-33.8% (inactive)
CC(C)C(=O)Nc1sc2c(c1-c1nc3ccccc3s1)CCN(C)C2	85.9% (active)
COc1ccc2cc(CN(C)C(=O)CCl)ccc2c1	inactive
O=S(CCCOc1ccc(F)cc1)Cc1ccc(F)cc1Cl (stereo not drawn)	89.6% (active)
CN(Cc1ccc(O)cc1)C(=O)C1=NOC(c2ccccc2)C1 (stereo not drawn)	66.5% (active)
CC(C)(C)n1c(NC(=O)c2ccc(F)cc2Cl)nc2ccccc21	-8.71% (inactive)
Cc1cn2nc(NC3CCc4ccccc43)sc2n1 (stereo not drawn)	41.4% (inactive)
CC(C)C(=O)Nc1sc2c(c1-c1nc3ccccc3s1)CCN(C(C)C)C2	95.2% (active)

SMILES	inhibition
COc1ccc(C(=O)NC2CC(C)(C)Cc3occc32)cc1 (stereo not drawn)	-1.78% (inactive)
O=C(Cc1ccccc1)N1CCC(Cc2ccc(-c3ccccc3)cc2)CC1	72.6% (active)
Cc1c(Cl)c(=O)oc2cc(O)ccc12	-23% (inactive)
CC(C)N1CCN(Cc2ccc(C#CC(C)(C)O)s2)CC1CCO (stereo not drawn)	77.8% (active)
O=C(CC1CCCO1)NCc1cccc(OCc2ccccc2)c1 (stereo not drawn)	39.5% (inactive)
ON=Cc1cccc(OCc2ccccc2)c1	-7.21% (inactive)
O=C(c1cc2cc(Cl)ccc2o1)N1CCN(S(=O)(=O)c2ccccc2Cl)CC1	42.3% (inactive)
Cc1ccc(Cl)cc1Nc1ncccc1C(=O)N[C@H]1C[C@H]2CC[C@@H]1C2	9.89% (inactive)
CCCc1cc(=O)[nH]c(-n2nc(C)cc2NC(=O)c2cc(C(F)(F)F)cc(C(F)(F)F)c2)n1	13.6% (inactive)
COc1cccc(-c2cn3c(C(=O)Nc4ccccn4)csc3n2)c1	75.6% (active)
CC1=NN(C(=O)c2ccccc2)C(C)(NN(C)c2ccccc2)C1 (stereo not drawn)	75.7% (active)
CCc1ccc(OCCCn2c(CO)nc3ccccc32)cc1	77% (active)
CC(Nc1nc(-c2cccs2)nc2cc(Cl)ccc12)c1ccccc1 (stereo not drawn)	3.37% (inactive)
C=CCOc1cccc(C2c3c(oc4ccc(C)cc4c3=O)C(=O)N2c2nccs2)c1 (stereo not drawn)	1.57% (inactive)
c1cnc(Sc2ccc3ccccc3c2)nc1	32.8% (inactive)
Cc1cc(NC(=O)C(C)Oc2ccccc2)n(-c2nc3c(c(=O)[nH]2)CCC3)n1 (stereo not drawn)	100% (active)
Cc1ccc2nc(-c3cccc(N)c3C)oc2c1	42.1% (inactive)
O=C(Cc1cccc(Cl)c1)N1CCOC(COc2ccc(F)cc2)C1 (stereo not drawn)	11.7% (inactive)
Cc1csc(NC(=O)c2ccnc(N(C)C)c2)n1	-4.65% (inactive)
Cc1ccn2c(=O)nc(SCc3ccc(F)cc3)nc2c1	1.46% (inactive)
COc1cc(C2=NC(=CC3=Cc4ccccc4OC3)C(=O)O2)cc(OC)c1OC	inactive
CNC(=O)C(C#N)C(=O)CCc1cccc(OC2CCCC2)c1 (stereo not drawn)	54.1% (active)
CN(Cc1ccc(OC(F)F)cc1)S(=O)(=O)c1cccc(C#N)c1	28% (inactive)
COCCN(C)C(=O)c1cc(COc2cc(C)c(Cl)c(C)c2)on1	inactive
Cn1c(=NC(=O)c2ccc3ccccc3n2)sc2ccccc21	45.5% (inactive)
Cc1csc2nc(CNc3ccc(NC(=O)C4CC4)cc3C(F)(F)F)cc(=O)n12	10.5% (inactive)

SMILES	inhibition
CN(Cc1csc(-c2ccccc2)n1)Cc1nc(Cc2cccc(F)c2)no1	90.6% (active)
COc1ccc(-c2nc(-c3ccccc3F)cs2)cc1OC	12.5% (inactive)
Cc1ccc(C)c(S(=O)(=O)Nc2ccc(Cl)cc2F)c1	0.55% (inactive)
O=C(NNC(=O)C1C2C=CC(C2)C1C(=O)O)c1ccc(OC2CCCC2)cc1 (stereo not drawn)	97.7% (active)
COc1ccccc1N(C)CC(=O)NC12CC3CC(CC(C3)C1)C2	9.54% (inactive)
N#Cc1ccc(S(=O)(=O)NC(=O)c2sccc2C2CC2)cc1	67.6% (active)
N#Cc1cccc(S(=O)(=O)Oc2ccccc2)c1	68.3% (active)
CCc1ccc(N2C(=O)C3N=NN(Cc4cccc(C)c4)C3C2=O)cc1 (stereo not drawn)	67.8% (active)
N#Cc1ccc(C(=O)Nc2ccccc2N2CCCCCC2)cc1	39.7% (inactive)
Cc1cc(=O)[nH]c(-n2nc(C3CC3)cc2NC(=O)c2cc(Cl)ccc2Cl)n1	-15.9% (inactive)
CNS(=O)(=O)Cc1ccc(CNc2ccc(C(F)(F)F)cn2)cc1	50.3% (active)
COc1ccc(C2NC(=O)NC(C)=C2C(=O)OCc2ccccc2)c(OC)c1 (stereo not drawn)	-11.8% (inactive)
COc1cccc(-n2cc(CN(C)Cc3cccc4nonc34)cn2)c1	83.4% (active)
Cc1cccc2sc(N(Cc3ccccc3)C(=O)c3ccno3)nc12	35.8% (inactive)
CC(C)(C)c1cc2nc(C(=O)O)cc(-c3ccccc3F)n2n1	62.4% (active)
Cc1noc(CN(C)C(=O)c2cc(C(C)C)no2)n1	-37.1% (inactive)
COc1ccc(N2C(=O)C3N=NN(Cc4ccccc4)C3C2=O)cc1Cl (stereo not drawn)	20.8% (inactive)
CCCCc1ccc(NC(=O)CCS(=O)(=O)c2ccc(Cl)cc2)cc1	-52.4% (inactive)
Oc1ccc2ccccc2c1C=NC1CC1	37.4% (inactive)
CCc1nn2c(NCCOC)cc(C)nc2c1-c1ccccc1	32.2% (inactive)
COc1ccccc1/C=C/CN1CCCC(CCC(=O)Nc2cc(Cl)ccc2OC)C1 (stereo not drawn)	14.3% (inactive)
O=C1CCCCC1Sc1nn(-c2ccc(F)cc2)c(=S)s1 (stereo not drawn)	70.1% (active)
COc1ccccc1-n1cc(-c2ccnc(N(C)Cc3cccc(C)n3)n2)cn1	29.4% (inactive)
CCN(CC)c1ccc2cc(-c3csc(N/N=C\c4ccc(OC)cc4)n3)c(=O)oc2c1	25.9% (inactive)
CC1CCN(S(=O)(=O)NCc2cc(-c3ccccc3)on2)CC1	20.4% (inactive)
